Consider seven molecules from PubChem BioAssay (Tox21).

The structures appear in SMILES notation. A number with no mark means an inactive call. Records with an inconclusive call do not appear. Activity calls are given as the source filed them. Unless noted, calls come from the whole dose curve; as a rule, active = well fitted curve in the direction sought with a large enough effect in the repeat runs; inconclusive = weak or mixed curves; inactive = no such curve, though single readings can be large; an effect the other way counts as inactive or inconclusive.

Assay [1] is described as follows: qHTS assay to identify small molecule agonists of the hypoxia (HIF-1) signaling pathway - cell viability counter screen (AID 1224844; calls by dose curve; note: nearly all actives have a fitted effect of over 50% in size). Summed up: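 Cytotoxicity was measured in parallel with the HRE-driven beta-lactamase readout: after 17 hrs of compound exposure at 37C, HRE-bla ME-180 cells received CellTiter-Glo and luminescence was recorded 30 min later.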
The nature of assay [2]: qHTS assay to identify small molecule agonists of the hypoxia (HIF-1) signaling pathway (AID 1224846; active = well fitted activation curve with a large enough effect in the signal ratio in the repeat runs, not every such curve was filed as active; the % refers to the signal ratio). Put shortly:
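Compounds from the Tox21 10K library, dissolved in DMSO, are tested for induction of a hypoxia response element–controlled beta-lactamase reporter in ME-180 cells. Exposure lasts 17 hrs at 37C after a 5 hr settling period, followed by CCF4-AM FRET substrate.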
For orientation: Quantitative high-throughput screening tests each substance at several concentrations.

A short description of assay [3]: qHTS assay to identify small molecule agonists of H2AX - cell viability counter screen (AID 1224847; calls by dose curve;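 note: wild-type CHO-K1 cells; top concentration of the series differs between compounds; nearly all actives have a fitted effect of over 30% in size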). Summed up: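 After overnight plating of 1000 CHO-K1 cells per well, a 15-concentration compound series was applied for 3 hr at 37C. Luminescence from CellTiter-Glo, read following 30 min at room temperature, reflected cell viability.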
The nature of assay [4]: qHTS assay to identify small molecule antagonists of the estrogen related receptor (ERR) signaling pathway from Tox21 library (AID 1224848). Note: nearly all actives have a fitted effect of over 50% in size. Summed up:
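Tox21 10K compounds in DMSO tested for ERR pathway antagonism in NTP's ERR cell line; 18 h, 37 C exposure; ONE-Glo luminescence.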

The nature of assay [5]: qHTS assay to identify small molecule agonists of the estrogen related receptor (ERR) signaling pathway from Tox21 library (AID 1224849; calls by dose curve; note: nearly all actives have a fitted effect of over 15% in size). Particulars: ERR reporter cell line, ONE-Glo luciferase, 18 h; at 92.4 µM (top of the series) unless noted. Put shortly: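 Cells carrying the ERR reporter were plated and allowed to settle for 6 h, exposed to library compounds for 18 h at 37 C, then lysed with ONE-Glo and luminescence measured.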

Assay [6] can be described thus: qHTS RealTime-Glo MT Cell Viability Assay in HepG2 cells - 24 hour (AID 1224867). Note: nearly all actives have a fitted effect of over 50% in size. Summed up: (§1)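 Cell number in HepG2 cultures estimated from NanoLuc luminescence generated by metabolic reduction of a prosubstrate by living cells. The homogeneous, nonlytic format allowed repeated reads at 0, 8, 16, 24, 32 and 40 h of compound exposure.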
Assay [7] in a line: qHTS RealTime-Glo MT Cell Viability Assay in HEK293 cells - 32 hour (AID 1224868). Note: top concentration of the series differs between compounds; nearly all actives have a fitted effect of over 50% in size. Put shortly: (§2)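 Homogeneous bioluminescent viability format in HEK293 cells (600 cells/well). Following 5 h at 37 C/5% CO2, 23 nL compound was pintooled; the signal was measured repeatedly during 40 h incubation.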
A short description of assay [8]: A CellTox Green Cytotoxicity Assay to monitor cytotoxicity in HEK293 cells - 0 hour (AID 1224869). Note: nearly all actives have a fitted effect of over 50% in size. Summed up: (§3)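 Cells (HEK293, 600/well) and dye reagent are dispensed together. After 5 h at 37 C, 23 nL compound is pinned in. Plates stay at 37 C for 40 h with fluorescence read at 0h, 8h, 16h, 24h, 32h and 40h.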
A short description of assay [9]: qHTS RealTime-Glo MT Cell Viability Assay in HepG2 cells - 40 hour (AID 1224870). Note: nearly all actives have a fitted effect of over 50% in size. Put shortly:
(§4)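 HepG2 cells mixed with RealTime-Glo MT reagents (NanoLuc plus cell-permeant prosubstrate) were seeded at 600 cells/well, incubated 5 h at 37 C/5% CO2, then pinned with compounds in DMSO; nonlytic luminescence tracked viability during 40 h treatment.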

The nature of assay [10]: A CellTox Green Cytotoxicity Assay to monitor cytotoxicity in HEK293 cells - 40 hour (AID 1224871). Note: nearly all actives have a fitted effect of over 45% in size. Summed up:
as §3

Assay [11] in a line: qHTS RealTime-Glo MT Cell Viability Assay in HEK293 cells - 16 hour (AID 1224872). Put shortly: as §2
Assay [12] in a line: qHTS RealTime-Glo MT Cell Viability Assay in HEK293 cells - 40 hour (AID 1224874). Note: nearly all actives have a fitted effect of over 50% in size. The following applies: RealTime-Glo luminescence; max response: active compounds read low. Summed up:
(§5)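 Real-time viability in HEK293: signal arises when living cells convert a prosubstrate for NanoLuc in the medium, so luminescence tracks viable cell number. Compound (23 nL, DMSO) added 5 h post-seeding; kinetic reads at 0–40 h, 37 C.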

The nature of assay [13]: A CellTox Green Cytotoxicity Assay to monitor cytotoxicity in HepG2 cells - 16 hour (AID 1224876). Note: nearly all actives have a fitted effect of over 45% in size. Note: potency is the fitted concentration of half-maximal effect. Summed up:
(§6)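 Cells and non-lytic dye reagent are dispensed together (600 HepG2 cells/well) and incubated 5 h before DMSO compound transfer. Kinetic fluorescence is then recorded in the same wells during 40 h at 37 C.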

The nature of assay [14]: qHTS RealTime-Glo MT Cell Viability Assay in HepG2 cells - 32 hour (AID 1224877). Note: nearly all actives have a fitted effect of over 55% in size. Put shortly: as §1
The nature of assay [15]: A CellTox Green Cytotoxicity Assay to monitor cytotoxicity in HepG2 cells - 24 hour (AID 1224878). Note: nearly all actives have a fitted effect of over 45% in size. Note: potency is the fitted concentration of half-maximal effect. Put shortly: as §6
Assay [16] is described as follows: A CellTox Green Cytotoxicity Assay to monitor cytotoxicity in HepG2 cells - 40 hour (AID 1224879). Note: nearly all actives have a fitted effect of over 40% in size. Note: potency is the fitted concentration of half-maximal effect. Summed up:
as §6

The nature of assay [17]: qHTS RealTime-Glo MT Cell Viability Assay in HEK293 cells - 0 hour (AID 1224880). Note: top concentration of the series differs between compounds; nearly all actives have a fitted effect of over 45% in size. Put shortly: as §5
Assay [18] in a line: qHTS RealTime-Glo MT Cell Viability Assay in HepG2 cells - 8 hour (AID 1224873). Note: nearly all actives have a fitted effect of over 55% in size. Summed up: as §4
A short description of assay [19]: A CellTox Green Cytotoxicity Assay to monitor cytotoxicity in HEK293 cells - 24 hour (AID 1224875). Note: nearly all actives have a fitted effect of over 45% in size. Summed up: as §3
% is set by controls: 0 for no effect and ±100 for the full control effect.

Regarding `O=C(CC(=O)c1ccccc1)c1ccccc1`, the Potency entry in assay [1], in assay [3], in assay [4], in [6], in [7] and in [8] was “inactive” each time. The Potency result in assay [9], in assay [10], in [11], in assay [13], in [14] and in [15] was “inactive” throughout. The Potency result in assay [16] and in assay [17] was “inactive” each time. In assay [2], the result was inactive. In addition, the activity change, positive = activation in assay [5] is 58.5% (active). Moreover, the max response in assay [12] was -4.39%.
As for `Oc1ccc(C(O)CNCCCCCCNCC(O)c2ccc(O)c(O)c2)cc1O` (stereo unspecified), the Potency result in assay [1], in assay [3], in [6], in assay [7], in [8] and in assay [9] was “inactive” throughout. For the same molecule, the Potency result in assay [10], in [11], in assay [18], in assay [19], in assay [13] and in assay [14] was “inactive” throughout. Besides, the Potency entry in assay [15], in [16] and in [17] was “inactive” each time. The molecule was classed as inactive in [2]. Also, the activity change, positive = activation in assay [5] was 1.29% [at 42.5 µM]. In assay [12], the max response was 1.45%.
`ClC(Cl)(Cl)c1ccc(C(Cl)(Cl)Cl)cc1`: the Potency result in [1], in assay [6], in assay [7], in assay [8], in [9] and in [11] was “inactive” throughout. The Potency result in [18], in [19], in [13], in assay [14], in [15] and in [16] was “inactive” each time. Moreover, in [17], the Potency entry was “inactive”. Also, the molecule was called inactive in assay [2]. Besides, the max response in assay [12] was -9.34%.
For `FC(F)(F)C(F)(F)C(F)(F)C(F)(F)C(F)(F)C(F)(F)CCI`, the Potency result in assay [1], in assay [3], in assay [6], in assay [7], in [8] and in [9] was “inactive” throughout. Also, the Potency entry in assay [10], in [11], in assay [18], in assay [19], in assay [13] and in assay [14] was “inactive” in each case. For the same molecule, the Potency entry in assay [15] and in [16] was “inactive” each time. In assay [2], the outcome was inactive. In addition, the max response in assay [12] was -0.265%.
For `Cc1ccc(C(C)c2ccc(C)c(C)c2)cc1C`, the Potency entry in assay [1], in [6], in assay [7], in assay [8], in assay [9] and in assay [10] was “inactive” in each case. Further, the Potency result in assay [11], in assay [18], in assay [19], in [13], in [14] and in [15] was “inactive” each time. Also, the Potency entry in assay [16] is “inactive”. The outcome in assay [2] was inactive. The max response in assay [12] was -0.95%.
For the molecule `CCCCCCc1ccc(N)cc1`, the Potency entry in [1], in assay [6], in [7], in assay [8], in [9] and in assay [10] was “inactive” throughout. For the same molecule, the Potency entry in [11], in assay [18], in assay [19], in assay [14] and in assay [17] was “inactive” throughout. Moreover, the call in [2] was inactive. For the same molecule, the activity change, positive = activation in assay [5] was -26.6%. Also, in assay [12], the max response is 4.72%. Besides, the Potency in [13], in assay [15] and in [16] was 49 µM (active) throughout.
On to `CCCCCC/C=C/C=O`, for which the Potency result in [1], in assay [3], in assay [4], in assay [6], in assay [7] and in assay [8] was “inactive” each time. For the same molecule, the Potency entry in [9], in assay [10], in assay [18] and in [14] was “inactive” in each case. In addition, in [2], the call was inactive. Besides, in [5], the activity change, positive = activation is 2.49%. Moreover, in [12], the max response was 35.7%.
